Sampled rows, rich in hits. Any-hit rate of the full collection: about 1.4%.
ZTA DNA inh – ZTA (EBV) inhibition in EBNA-1 counter-screen; AID 2234; ZTA-DNA binding, fluorescence polarization; inhibition, % at 11 µM; P03206; 0.15% of 320,000 active; in the data active = inhibition above about 33%
Target sequence (P03206 whole entry, looked up): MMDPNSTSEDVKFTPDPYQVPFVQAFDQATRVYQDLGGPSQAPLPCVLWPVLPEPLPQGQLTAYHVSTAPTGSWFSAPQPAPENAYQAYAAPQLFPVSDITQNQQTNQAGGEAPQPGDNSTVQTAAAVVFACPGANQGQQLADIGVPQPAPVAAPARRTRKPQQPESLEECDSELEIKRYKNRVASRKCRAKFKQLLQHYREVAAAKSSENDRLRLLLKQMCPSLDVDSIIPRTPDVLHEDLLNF
LYPLA2 counter – blocks human lysophospholipase 2, a PME1 counter-screen | O95372 | recombinant LYPLA2, FP-Rh probe fluorescence polarization | inhibition, % at 5.9 µM | 0.38% of 320,000 active;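 active = inhibition above the screen-wide mean plus 3 SD, limit set per campaign, cut at about 26% in these data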
LANA-H2A inh – blocks KSHV LANA binding to histone H2A/H2B | Q9QR71 | cell-free LANA-H2A/H2B peptide, fluorescence polarization | inhibition, % (test concentration not listed) | 0.6% of 320,000 active; in the data active = inhibition mostly above about 10%, no sharp cut-off; inactive = mostly below about 6.7%
EBNA-1 inh – blocks EBNA-1 binding to DNA. inhibition, % at 14.8 µM. 0.34% of 300,000 active. AID 1950. EBNA-1 DNA binding, fluorescence polarization; in the data active = inhibition above about 28%
LYPLA1 counter – LYPLA1 (human) inhibition in PME1 counter-screen | O75608 | recombinant LYPLA1, FP-Rh probe fluorescence polarization | inhibition, % at 5.9 µM | 0.16% of 320,000 active;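 active = inhibition above the mean of all tested compounds plus 3 SD, set per campaign, cut at about 14% in these data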;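 also: inhibitors block serine hydrolase probe labeling of LYPLA1 so polarization falls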
Target sequence (O75608 whole entry, looked up): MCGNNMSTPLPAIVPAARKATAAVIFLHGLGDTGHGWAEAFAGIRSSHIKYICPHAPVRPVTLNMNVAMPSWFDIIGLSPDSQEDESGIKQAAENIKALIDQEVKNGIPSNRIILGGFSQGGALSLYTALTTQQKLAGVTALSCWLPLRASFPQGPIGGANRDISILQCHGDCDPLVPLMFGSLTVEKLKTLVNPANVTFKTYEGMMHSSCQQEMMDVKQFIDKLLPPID
EBNA-1 confirm – EBNA-1 (EBV) inhibition, confirmation | Recombinant EBNA-1 DBD, Cy5-DNA fluorescence polarization | inhibition, % at 14.8 µM | AID 2292 | shares compounds with EBNA-1 inh | 35% of 830 active;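 active = mean inhibition across replicates above a set limit taken from the earlier primary screen, cut at about 28% in these data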
ZTA DNA inh trip – blocks Epstein-Barr virus ZTA in triplicate, EBNA-1 counter-screen; shares compounds with EBNA-1 inh; 830 tested, under 10 active; Zta-ZRE DNA binding, Cy5 fluorescence polarization; AID 2328; inhibition, % at 11.1 µM;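 active = mean inhibition over triplicates above a set limit taken from the primary EBNA-1 screen, cut at about 37% in these data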;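 also: purified full length Zta protein with Cy5 labeled ZRE DNA probe; inhibitors lower polarization by freeing the labeled DNA probe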
Numbers stand for hits; n = inactive; x = not tested or not shown.

SMILES | ZTA DNA inh | LYPLA2 counter | LANA-H2A inh | EBNA-1 inh | LYPLA1 counter | EBNA-1 confirm | ZTA DNA inh trip
CCc1ccc(N(CC(=O)NC(C)C)C(=O)CCC(=O)Nc2nccs2)cc1 | n | n | n | n | n | x | x
C=CCNC(=S)NNC(=O)c1ccccc1 | n | n | n | 76.8 | n | n | n
CCC1Nc2ccccc2-c2nnc(SC)nc2O1 (stereo unspecified) | n | n | n | n | n | x | x
CC(=O)C(/C=N/c1cc(-c2ccc(C)cc2)nn1-c1ccccc1)=C(\C)O | n | n | n | 30.1 | n | 50.0 | n
Cc1cccc(NC(=O)c2cc(S(=O)(=O)N3CCc4ccccc43)cn2C)c1C | n | n | n | 27.6 | n | 39.1 | n
O=C(COc1ccccc1Br)N1CCN(c2ccccc2)CC1 | n | n | n | n | n | x | x
CNc1ccccc1C(=O)OC | n | n | n | n | n | x | x
COc1ccc(-n2nc(C(=O)NCC(=O)NCc3cccc(F)c3)c3ccccc3c2=O)cc1Cl | n | n | n | 28 | n | n | n
O=C(Nc1ccc(N2CCCCC2)cc1)c1cccnc1 | n | n | n | n | n | x | x
COc1ccc(-n2ncc3c(=O)n(CC(=O)N4c5ccccc5CC4C)cnc32)cc1 (stereo unspecified) | n | n | n | 31.1 | n | n | n
O=C(CN1C(=O)NC2(CCCC2)C1=O)Nc1ccc(Cl)cc1F | n | n | n | n | n | x | x
Cc1cccc(-c2nsc(SCC(=O)Nc3ccc4c(c3)OCO4)n2)c1 | n | n | n | n | n | x | x
COc1ccc(OC)c(NC(=O)C2CCCN(S(=O)(=O)c3ccc(-n4cnnn4)cc3)C2)c1 (stereo unspecified) | n | n | n | 49 | n | 41 | n
Cc1cc(C)c(S(=O)(=O)Nc2ccc(C(N)=O)cc2)c(C)c1 | n | n | n | n | n | x | x
O=C(CN1C(=O)NC(c2ccccc2)(c2ccccc2)C1=O)N1CCOCC1 | n | n | x | x | n | x | x
NCCCC[C@@H](C(=O)N1CCNCC1)n1cc([C@@H](N)CC(N)=O)nn1 | n | n | n | n | n | x | x
O=C(NCC(c1ccco1)N1CCc2ccccc2C1)c1cccc(Br)c1 (stereo unspecified) | n | n | n | n | n | x | x
O=C(CN1C(=O)S/C(=C\C=C\c2ccccc2)C1=O)Nc1ccc(O)cc1 | n | n | n | 52 | n | n | n
CCC(C)NC(=O)c1ccc([N+](=O)[O-])c(Cl)c1 (stereo unspecified) | n | n | x | 27.5 | n | n | n
COc1nc2c(c(-c3cc(Br)cs3)c1C#N)Cc1ccccc1-2 | n | n | n | n | n | x | x
C=CCn1c(SCC(=O)NC(=O)NCc2ccco2)nc2sc(CC)cc2c1=O | n | n | n | 27.8 | n | n | n
COc1ccccc1NC(=O)c1c(N=Cc2c(O)ccc3ccccc23)cnn1C | n | n | n | 39.0 | n | n | n
Cc1oc(-c2ccccc2)nc1C(=O)Nc1nccs1 | n | n | n | 52 | n | n | n
CCOC(=O)Cc1csc(NC(=O)CSc2nc(N)c3c(C)c(C)sc3n2)n1 | n | n | n | 169 | n | n | n
Cc1noc(C)c1NC(=O)N(C)C[C@H]1Oc2ccc(NC(=O)Nc3ccc(C(F)(F)F)cc3)cc2C(=O)N([C@H](C)CO)C[C@@H]1C | x | x | n | x | x | x | x
SMILES | ZTA DNA inh | LYPLA2 counter | LANA-H2A inh | EBNA-1 inh | LYPLA1 counter | EBNA-1 confirm | ZTA DNA inh trip
CCCC(=O)N(Cc1cc(=O)[nH]c2ccccc12)c1ccccc1OC | n | n | n | 28 | n | n | n
O=C(CNc1ccc2ccccc2c1)N/N=C/c1ccc(OC(=O)/C=C/c2ccco2)cc1 | n | n | n | n | n | x | x
CCCCCn1c(=O)[nH]c2cc(C(=O)NCc3ccc4c(c3)OCO4)ccc2c1=O | n | n | n | 30.9 | n | n | n
O=C(N/N=C/c1ccc([N+](=O)[O-])s1)c1ccccc1 | n | n | n | n | n | x | x
O=C(NCC(F)(F)F)Nc1cccnc1 | n | n | n | 80 | n | n | n
CCOc1ccc(-n2nnc3c(=O)n(CC(=O)c4ccccc4)cnc32)cc1 | n | n | n | 30 | n | n | n
S=C(NCc1ccco1)Nc1ccc(Cl)cc1 | n | n | n | 31 | n | n | n
Cn1c(=O)n(C)c2cc(/C=C3/NC(=O)N(Cc4ccccc4)C3=O)ccc21 | n | n | n | 134.3 | n | 113.1 | n
CCOC(=O)c1ccc(CNC(=O)CSc2nc(NC(=O)c3ccccc3)c3c(C)c(C)oc3n2)cc1 | n | n | n | 40 | n | n | n
COc1ccccc1CN1C(=O)[C@@H]2C(CC(N)=O)NC3(C(=O)Nc4c3ccc(Cl)c4C)[C@@H]2C1=O (stereo partly specified) | n | n | n | 28 | n | 49 | n
O=C(NCCCN1CCCC1=O)c1sc2ccccc2c1Cl | n | n | n | n | n | x | x
O=C1C2C3CC(C(Br)C3Br)C2C(=O)N1c1nccs1 (stereo unspecified) | n | n | n | n | n | x | x
CC(/C=C1\SC(=S)N(CCC(=O)Nc2ccc(O)cc2)C1=O)=C\c1ccccc1 | n | n | n | 34 | n | n | n
C[C@H](NC(=O)[C@@H]1Cc2ccccc2CN1C(=O)OC(C)(C)C)C(=O)NCC1CCCO1 (stereo partly specified) | n | n | n | n | n | x | x
COc1ccc(C2=NN(C(=O)CCC(=O)O)C(c3ccccc3F)C2)cc1 (stereo unspecified) | n | n | n | n | n | x | x
CCn1c(O)c(/C=C2\C=Nc3ccccc32)sc1=O | n | n | 14.1 | 28.2 | n | n | n
CC(=O)/C(=N\Nc1cccc(Cl)c1)Sc1nnc(-c2ccccc2)n1-c1ccccc1 | n | n | n | 33.3 | n | n | n
Cc1ccc2nc3c(c(C(=O)OC4CCOC4=O)c2c1)CCCC3 (stereo unspecified) | n | n | n | 30 | n | n | n
COCCOC(=O)c1c(NC(=O)COC(=O)Cc2cccc(OC)c2)sc(C(N)=O)c1C | n | n | n | 38.6 | n | 98.3 | n
Cc1ccc(S(=O)(=O)N(CC(=O)N/N=C/c2cccc(C)c2)c2cccc3cccnc23)cc1 | n | n | n | n | n | x | x
C/C(=N\Nc1ccc([N+](=O)[O-])cc1)c1ccc(-n2nncc2C)cc1 | n | n | n | n | n | x | x
COc1ccc(NC(=O)CSCc2cc(=O)n3cc(C)sc3n2)cc1 | n | n | n | n | n | x | x
COC(=O)CNC(=O)CNC(=O)c1nn(-c2ccc(OC)c(Cl)c2)c(=O)c2ccccc12 | n | n | n | n | n | x | x
Cc1c(CCO)c(=O)[nH]n1S(=O)(=O)c1ccccc1 | n | n | n | n | n | x | x
COc1ccc(CN2CCCC(C(=O)Nc3cccc(-n4cnnn4)c3)C2)c(C)c1C (stereo unspecified) | n | n | n | n | n | x | x
COCCCNC(=O)c1ccc(Cn2c(=O)c3ccccc3n(Cc3ccccc3C#N)c2=O)cc1 | n | n | n | 32.5 | n | n | n

Source: PubChem
